Results on 28 molecules are retold here after PubChem BioAssay (NCATS).

The structures appear in SMILES notation. Results filed as inconclusive are left out. Calls of active or inactive are those of the source. Calls come from the whole dose curve; as a rule, active = well fitted curve in the direction sought with a large enough effect; inconclusive = small, poorly fitted or top-dose-only effect, or another doubt; inactive = no such curve, though single readings can be large; an effect the other way counts as inactive or inconclusive.

T1 sequence (P35557 whole entry, looked up): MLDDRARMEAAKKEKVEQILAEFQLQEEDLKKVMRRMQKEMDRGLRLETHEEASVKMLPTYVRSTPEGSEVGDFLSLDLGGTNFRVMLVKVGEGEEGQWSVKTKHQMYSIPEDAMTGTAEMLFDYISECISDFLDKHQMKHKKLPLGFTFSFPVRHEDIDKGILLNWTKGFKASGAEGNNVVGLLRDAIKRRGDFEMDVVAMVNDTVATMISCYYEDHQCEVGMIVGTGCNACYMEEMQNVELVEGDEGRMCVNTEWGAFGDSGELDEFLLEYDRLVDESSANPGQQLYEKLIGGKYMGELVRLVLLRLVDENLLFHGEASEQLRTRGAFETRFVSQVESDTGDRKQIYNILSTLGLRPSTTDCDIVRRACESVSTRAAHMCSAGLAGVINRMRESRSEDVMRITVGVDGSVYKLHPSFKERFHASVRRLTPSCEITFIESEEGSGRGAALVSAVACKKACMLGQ
T1 sequence (Q14397 whole entry, looked up): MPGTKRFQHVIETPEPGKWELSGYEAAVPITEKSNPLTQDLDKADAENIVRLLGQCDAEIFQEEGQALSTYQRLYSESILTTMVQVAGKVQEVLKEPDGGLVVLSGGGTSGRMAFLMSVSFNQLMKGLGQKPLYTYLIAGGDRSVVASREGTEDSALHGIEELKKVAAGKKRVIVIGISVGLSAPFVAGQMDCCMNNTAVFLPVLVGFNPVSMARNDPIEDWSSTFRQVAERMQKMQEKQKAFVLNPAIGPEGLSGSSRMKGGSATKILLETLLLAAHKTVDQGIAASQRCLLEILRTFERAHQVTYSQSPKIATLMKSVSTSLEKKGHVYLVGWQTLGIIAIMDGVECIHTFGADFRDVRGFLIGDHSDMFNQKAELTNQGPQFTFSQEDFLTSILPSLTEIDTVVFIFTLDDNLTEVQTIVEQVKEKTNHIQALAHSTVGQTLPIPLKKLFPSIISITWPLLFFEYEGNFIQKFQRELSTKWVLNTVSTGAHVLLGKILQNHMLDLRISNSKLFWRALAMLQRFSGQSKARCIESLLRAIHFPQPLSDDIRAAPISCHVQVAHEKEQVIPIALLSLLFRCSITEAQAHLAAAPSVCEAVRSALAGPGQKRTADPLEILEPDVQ

System in the first experiment: not listed separately
The experiment can be described thus: qHTS for Activators of Parkin Expression: LOPAC Validation Assay (FLuc Reporter) (AID 720573;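 note: 0% = DMSO and 100% = positive control compounds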). The following applies: Cell line, PRKN promoter firefly luciferase reporter; series mostly up to 46.1 µM; activation: at the top concentration. The gist of the method: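 Neuronal cell line stably expressing FLuc/NLuc coincidence reporter under the Parkin promoter, 1,500 cells/well, dosed 24 h after seeding in 7-point series for 24 h at 37 C. FLuc luminescence read; normalized to DMSO and positive control (100%).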
On the technique in general: In qHTS, concentration-response curves come from the screen itself.
`CCCCC/C=C\CC(O)/C=C/c1cccc(CC(O)CCCCO)n1` (configuration not stated): the “activation” value was -12.1% (inactive).

Take `Cc1ccc(S(=O)(=O)/C=C/C#N)cc1`: the “activation” value is -49% (inactive).

`Oc1ccc(C2CNCc3sccc32)cc1O` (configuration not stated): the “activation” value was 2.21% (inactive).

Take `CN1CCc2cc(O)c(O)cc2C(c2ccccc2)C1` (configuration not stated): the “activation” value was -3.48% (inactive).

As to `N.N.N.N.N.N.N.N.N.N.N.N.N.N.O.O.[Ru+4].[Ru+5].[Ru+5]`, the “activation” value is -31.4% (inactive).

`C=CC(=O)c1ccc(CCCCCC)cc1`: the “activation” value was 4.54% (inactive).

For the molecule `CCN1/C(=C/C(C)=O)Sc2ccc(OC)cc21`, the “activation” value was -1.41% (inactive).

`C[N+](C)(C)CC(=O)[O-]`: the “activation” value is -8.86% (inactive).

With `CCCn1c(=O)c2[nH]c(-c3ccc(OCC(=O)NCCN)cc3)nc2n(CCC)c1=O`, the “activation” value is -2.61% (inactive).

`O=[N+]([O-])c1ccc2c(c1)S(=O)(=O)C=C2`: the “activation” value is -48.5% (inactive).

For `NCCSSCCN`, the “activation” value is -4.35% (inactive).

Take `C=CC(N)CCC(=O)O` (configuration not stated): the “activation” value is -5.27% (inactive).

Turning to `COc1cc2nc(N3CCN(C(=O)OCc4ccccc4)C(C(=O)NC(C)(C)C)C3)nc(N)c2cc1OC` (configuration not stated), the “activation” value was 0.613% (inactive).

With `CC(C)ON([C@@H](C(=O)NO)C(C)C)S(=O)(=O)c1ccc(-c2ccccc2)cc1`, the “activation” value is -8.02% (inactive).

Regarding `O=C1C(SCCO)=C(SCCO)C(=O)c2ccccc21`, the “activation” value was -49.3% (inactive).

For `CC(C)(C)c1ccc(S(=O)(=O)/C=C/C#N)cc1`, the “activation” value was -48.9% (inactive).

The next experiment addresses T1, Hexokinase-4 (Homo sapiens) + Glucokinase regulatory protein (Homo sapiens) (UniProt P35557+Q14397). The experiment can be described thus: qHTS assay for inhibitors of recombinant human GCK-GKRP interaction: Diaphorase-coupled assay (AID 743205). The settings on record: G6PDH/diaphorase resorufin fluorescence; series mostly up to 57.5 µM; activity change, positive = activation: at the top concentration. The gist of the method: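 Compounds pre-incubated 20 min with substrate, then 10 nM GST-GCK with 10 nM FLAG-GKRP added. GCK activity coupled via G6PDH and diaphorase to resorufin (5 mM glucose, 0.4 mM ATP, 0.15 mM NADP+, pH 7.6), read kinetically over 30 minutes at Ex 525/Em 590 nm.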
With `CCCCC/C=C\CC(O)/C=C/c1cccc(CC(O)CCCCO)n1` (configuration not stated), the “activity change, positive = activation” value was -2.78% (inactive).

On to `Cc1ccc(S(=O)(=O)/C=C/C#N)cc1`, for which the “activity change, positive = activation” value was -4.5% (inactive).

As for `Oc1ccc(C2CNCc3sccc32)cc1O` (configuration not stated), the “activity change, positive = activation” value is -23.3% (inactive).

As to `CN1CCc2cc(O)c(O)cc2C(c2ccccc2)C1` (configuration not stated), the “activity change, positive = activation” value was -11.1% (inactive).

With `N.N.N.N.N.N.N.N.N.N.N.N.N.N.O.O.[Ru+4].[Ru+5].[Ru+5]`, the “activity change, positive = activation” value is -41.4% (inactive).

Take `C=CC(=O)c1ccc(CCCCCC)cc1`: the “activity change, positive = activation” value is -2.07% (inactive).

With `CCN1/C(=C/C(C)=O)Sc2ccc(OC)cc21`, the “activity change, positive = activation” value was -1.27% (inactive).

Turning to `C[N+](C)(C)CC(=O)[O-]`, the “activity change, positive = activation” value is -2% (inactive).

As for `CCCn1c(=O)c2[nH]c(-c3ccc(OCC(=O)NCCN)cc3)nc2n(CCC)c1=O`, the “activity change, positive = activation” value is -1.59% (inactive).

For the molecule `O=[N+]([O-])c1ccc2c(c1)S(=O)(=O)C=C2`, the “activity change, positive = activation” value is 1.07% (inactive).

Consider `NCCSSCCN`, for which the “activity change, positive = activation” value was 0.709% (inactive).

With `C=CC(N)CCC(=O)O` (configuration not stated), the “activity change, positive = activation” value is 0.186% (inactive).

Consider `COc1cc2nc(N3CCN(C(=O)OCc4ccccc4)C(C(=O)NC(C)(C)C)C3)nc(N)c2cc1OC` (configuration not stated), for which the “activity change, positive = activation” value was -3.17% (inactive).

In the case of `CC(C)ON([C@@H](C(=O)NO)C(C)C)S(=O)(=O)c1ccc(-c2ccccc2)cc1`, the “activity change, positive = activation” value was -0.955% (inactive).

`O=C1C(SCCO)=C(SCCO)C(=O)c2ccccc21`: the “activity change, positive = activation” value was -52% (inactive).

`CC(C)(C)c1ccc(S(=O)(=O)/C=C/C#N)cc1`: the “activity change, positive = activation” value is -2.33% (inactive).

The target of the next experiment is T1, Hexokinase-4 (Homo sapiens) + Glucokinase regulatory protein (Homo sapiens). The experiment can be described thus: qHTS assay for inhibitors of recombinant human GCK-GKRP interaction: ADP-Glo assay (AID 743206).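 Note: plate controls were DMSO plus enzyme for no effect and no enzyme for full effect.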 The following applies: ADP-Glo luminescence, 60 min; series mostly up to 76.9 µM; activity, positive = activation: at the top concentration. The gist of the method:
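GST-GCK and FLAG-GKRP (15 nM each in the dispensed mix, with 2 uM S6P) react with 0.4 mM ATP and 5 mM glucose (final) in Hepes pH 7.6 for 60 min at room temperature. ADP is measured by ADP-Glo luminescence.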
In the case of `CCCCC/C=C\CC(O)/C=C/c1cccc(CC(O)CCCCO)n1` (configuration not stated), the “activity, positive = activation” value is -0.724% (inactive).

Take `Cc1ccc(S(=O)(=O)/C=C/C#N)cc1`: the “activity, positive = activation” value was 0.23% (inactive).

`Oc1ccc(C2CNCc3sccc32)cc1O` (configuration not stated): the “activity, positive = activation” value was -0.0939% (inactive).

Take `CN1CCc2cc(O)c(O)cc2C(c2ccccc2)C1` (configuration not stated): the “activity, positive = activation” value was 1.76% (inactive).

Consider `N.N.N.N.N.N.N.N.N.N.N.N.N.N.O.O.[Ru+4].[Ru+5].[Ru+5]`, for which the “activity, positive = activation” value was -19.7% (inactive).

In the case of `C=CC(=O)c1ccc(CCCCCC)cc1`, the “activity, positive = activation” value was 0.701% (inactive).

`CCN1/C(=C/C(C)=O)Sc2ccc(OC)cc21`: the “activity, positive = activation” value is 4.43% (inactive).

On to `C[N+](C)(C)CC(=O)[O-]`, for which the “activity, positive = activation” value was 2.59% (inactive).

Turning to `CCCn1c(=O)c2[nH]c(-c3ccc(OCC(=O)NCCN)cc3)nc2n(CCC)c1=O`, the “activity, positive = activation” value is -2.69% (inactive).

Regarding `O=[N+]([O-])c1ccc2c(c1)S(=O)(=O)C=C2`, the “activity, positive = activation” value was 6.18% (inactive).

Regarding `NCCSSCCN`, the “activity, positive = activation” value is 0.448% (inactive).

Regarding `C=CC(N)CCC(=O)O` (configuration not stated), the “activity, positive = activation” value is -0.934% (inactive).

In the case of `COc1cc2nc(N3CCN(C(=O)OCc4ccccc4)C(C(=O)NC(C)(C)C)C3)nc(N)c2cc1OC` (configuration not stated), the “activity, positive = activation” value is 1.61% (inactive).

Regarding `CC(C)ON([C@@H](C(=O)NO)C(C)C)S(=O)(=O)c1ccc(-c2ccccc2)cc1`, the “activity, positive = activation” value was 0.0888% (inactive).

On to `O=C1C(SCCO)=C(SCCO)C(=O)c2ccccc21`, for which the “activity, positive = activation” value was -5.9% (inactive).

`CC(C)(C)c1ccc(S(=O)(=O)/C=C/C#N)cc1`: the “activity, positive = activation” value is 5.63% (inactive).

A further experiment shares this target. The experiment can be described thus: qHTS assay for inhibitors of recombinant human GCK-GKRP interaction: HTRF assay (AID 743207).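 Note: 0% = DMSO with GCK present and -100% = DMSO wells lacking GCK.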 The following applies: recombinant GCK-GKRP HTRF binding, 60 min, with sorbitol-6-phosphate; series mostly up to 57.5 µM; activity change, negative = inhibition: at the top concentration. The gist of the method:
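HTRF binding of 5 nM GST-GCK and 5 nM FLAG-GKRP with 2 uM S6P in pH 7.1 Hepes buffer (MgCl2, KCl, DTT, Tween 20, BSA). Anti-FLAG XL665 and anti-GST donor added, 60 min at room temperature; 665/615 nm read, normalized to with- and without-GCK controls.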
With `CCCCC/C=C\CC(O)/C=C/c1cccc(CC(O)CCCCO)n1` (configuration not stated), the “activity change, negative = inhibition” value is -7.16% (inactive).

For `Cc1ccc(S(=O)(=O)/C=C/C#N)cc1`, the “activity change, negative = inhibition” value is -3.51% (inactive).

For the molecule `Oc1ccc(C2CNCc3sccc32)cc1O` (configuration not stated), the “activity change, negative = inhibition” value is -7.65% (inactive).

In the case of `C[N+](C)(C)CC(=O)[O-]`, the “activity change, negative = inhibition” value is -4.69% (inactive).

In the case of `O=[N+]([O-])c1ccc2c(c1)S(=O)(=O)C=C2`, the “activity change, negative = inhibition” value is -10.8% (inactive).

For the molecule `C=CC(N)CCC(=O)O` (configuration not stated), the “activity change, negative = inhibition” value is 2.07% (inactive).

As to `COc1cc2nc(N3CCN(C(=O)OCc4ccccc4)C(C(=O)NC(C)(C)C)C3)nc(N)c2cc1OC` (configuration not stated), the “activity change, negative = inhibition” value is 6.47% (inactive).

System in a further experiment: not listed separately
The experiment can be described thus: qHTS Assay for Identifying Gametocytocidal Compounds (AID 743244).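 For max response: % is set by controls: 0 for no effect and ±100 for the full control effect; actives lower the fluorescent signal which means gametocytes are killed.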 Note: potency is the fitted concentration of half-maximal effect. The following applies: P. falciparum 3D7 stage III-V gametocytes, alamarBlue, 72 h; max response: hits give low values. The essentials:
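Fluorescence at Ex 525/Em 598 nm, recorded 24 h after alamarBlue addition, reports residual metabolic activity of 3D7 gametocytes (stages III–V) following 72 h compound exposure at 37 °C, 5% CO2.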
As to `C=CCc1cccc(/C=N/NC(=O)CN2CCN(Cc3ccccc3)CC2)c1O`, the Potency is 29.6 µM (active).

Consider `O=C(Nc1ccc(C(=O)O)c(O)c1)c1ccccc1`, for which the max response is 3.53% (inactive).

For `Clc1ccccc1-c1nc(-c2ccncc2)no1`, the max response is 20.9% (inactive).

Take `Cc1ccc(O)c(-n2nc3ccccc3n2)c1`: the max response was -7.72% (inactive).

Turning to `c1ccc(CCNc2nc(-c3ccccc3)cs2)cc1`, the max response was -4.46% (inactive).

Regarding `NC(=O)C(c1ccccc1)(c1ccccc1)[C@@H]1CCN(CCc2ccc3c(c2)CCO3)C1`, the max response was -5.51% (inactive).

For the molecule `O=c1[nH]c2ccccc2n1CCCN1CCN(C(c2ccccc2)c2ccccc2)CC1`, the max response was 14.5% (inactive).

For `C#CC1(O)CC[C@H]2[C@@H]3CCC4=CCCC[C@@H]4[C@H]3CC[C@@]21C` (some centres not stated), the max response is 18.8% (inactive).

With `N=C(N)N`, the max response is -3.24% (inactive).

As for `O=C(O)Cc1cccc(-c2cc(CCCCCCc3ccc(O[C@H]4O[C@H](CO)[C@@H](O)[C@H](O)[C@@H]4O)c(-c4cccc(CC(=O)O)c4)c3)ccc2O[C@H]2O[C@H](CO)[C@@H](O)[C@H](O)[C@@H]2O)c1`, the max response is 36.1% (inactive).

In the case of `CO/N=C(\C(=O)N[C@@H]1C(=O)N2C(C(=O)O)=C(COC(C)=O)CS[C@H]12)c1csc(N)n1` (stereo in doubt), the max response was 12.7% (inactive).

On to `C/C(=N\O)c1ccc(OCC(=O)N2CCCCC2)cc1`, for which the max response was 0.0539% (inactive).
